Experimental data taken from PubChem BioAssay AID1159580 (chemical genetic matrix, 2015).
In all, about 5,500 compounds went through this assay and about 2,000 (36%) were called active. About 18% were inconclusive and are not listed. No stated cut-off is given here; in the data, active means normalized growth mostly below about 0.91 (no sharp cut-off); inconclusive means no clear call, values can overlap the other calls; inactive means mostly above about 0.92. The list shows a part of the results.

Assay: chemical genetic growth profiling, strain panel (AID 1159580);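 further: tested at 20 µM; growth read once vehicle control cultures reached saturation at 30 °C; 1 = growth at the plate median or of vehicle wells; lower values mean less growth of the strain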
Conditions: growth OD

Measured: normalized growth

Cn1c(=O)[nH]c2nc[nH]c2c1=O
inactive: S. cerevisiae deletion strains, locus YAL021C, strain ccr4, hits give low values 0.98 | S. cerevisiae deletion strains, locus YAL026C, strain drs2, hits give low values 1.01 | S. cerevisiae deletion strains, locus YAL030W, strain snc1, hits give low values 1 | S. cerevisiae deletion strains, locus YBL061C, strain skt5, hits give low values 0.992 | S. cerevisiae deletion strains, locus YBR009C, strain hhf1, hits give low values 0.992 | S. cerevisiae deletion strains, locus YBR021W, strain FUR4, hits give low values 1.01 | S. cerevisiae deletion strains, locus YBR023C, strain chs3, hits give low values 0.993 | S. cerevisiae deletion strains, locus YBR171W, strain sec66, hits give low values 0.972 | S. cerevisiae deletion strains, locus YBR229C, strain ROT2, hits give low values 0.995 | S. cerevisiae deletion strains, locus YBR231C, strain swc5, hits give low values 0.989 | S. cerevisiae deletion strains, locus YBR279W, strain paf1, hits give low values 1 | S. cerevisiae deletion strains, locus YCL011C, strain gbp2, hits give low values 0.996 | S. cerevisiae deletion strains, locus YCL016C, strain dcc1, hits give low values 0.994 | S. cerevisiae deletion strains, locus YCL029C, strain bik1, hits give low values 0.992 | S. cerevisiae deletion strains, locus YCL061C, strain MRC1, hits give low values 0.999 | S. cerevisiae deletion strains, locus YCL069W, strain vba3, hits give low values 0.993 | S. cerevisiae deletion strains, locus YCR088W, strain abp1, hits give low values 1.01 | S. cerevisiae deletion strains, locus YDL005C, strain med2, hits give low values 0.993 | S. cerevisiae deletion strains, locus YDL035C, strain GPR1, hits give low values 1.01 | S. cerevisiae deletion strains, locus YDL040C, strain nat1, hits give low values 0.987 | S. cerevisiae deletion strains, locus YDL074C, strain BRE1, hits give low values 1.04 | S. cerevisiae deletion strains, locus YDL101C, strain DUN1, hits give low values 1.01 | S. cerevisiae deletion strains, locus YDL134C, strain PPH21, hits give low values 1 | S. cerevisiae deletion strains, locus YDL185W, strain tfp1, hits give low values 1.01 | S. cerevisiae deletion strains, locus YDL192W, strain arf1, hits give low values 0.985 | S. cerevisiae deletion strains, locus YDR001C, strain nth1, hits give low values 1 | S. cerevisiae deletion strains, locus YDR069C, strain doa4, hits give low values 1 | S. cerevisiae deletion strains, locus YDR101C, strain arx1, hits give low values 0.995 | S. cerevisiae deletion strains, locus YDR137W, strain rgp1, hits give low values 0.976 | S. cerevisiae deletion strains, locus YDR159W, strain sac3, hits give low values 1.01 | S. cerevisiae deletion strains, locus YDR162C, strain NBP2, hits give low values 1.03 | S. cerevisiae deletion strains, locus YDR195W, strain ref2 0.966 | S. cerevisiae deletion strains, locus YDR297W, strain sur2, hits give low values 1 | S. cerevisiae deletion strains, locus YDR318W, strain mcm21, hits give low values 0.994 | S. cerevisiae deletion strains, locus YDR334W, strain swr1, hits give low values 0.998 | S. cerevisiae deletion strains, locus YDR335W, strain msn5, hits give low values 0.987 | S. cerevisiae deletion strains, locus YDR388W, hits give low values 0.994 | S. cerevisiae deletion strains, locus YDR392W, strain spt3, hits give low values 0.972 | S. cerevisiae deletion strains, locus YDR502C, strain sam2, hits give low values 0.997 | S. cerevisiae deletion strains, locus YEL003W, strain gim4, hits give low values 1.01 | S. cerevisiae deletion strains, locus YEL037C, strain rad23, hits give low values 0.992 | S. cerevisiae deletion strains, locus YEL061C, strain CIN8 (second series), hits give low values 0.995 | S. cerevisiae deletion strains, locus YEL061C, strain CIN8, hits give low values 1 | S. cerevisiae deletion strains, locus YER015W, strain faa2, hits give low values 1.01 | S. cerevisiae deletion strains, locus YER016W, strain bim1, hits give low values 0.993 | S. cerevisiae deletion strains, locus YER110C, hits give low values 1 | S. cerevisiae deletion strains, locus YER111C, strain swi4, hits give low values 0.99 | S. cerevisiae deletion strains, locus YER155C, strain BEM2 (second series), hits give low values 0.992 | S. cerevisiae deletion strains, locus YER155C, strain BEM2, hits give low values 1.01 | S. cerevisiae deletion strains, locus YER167W, strain BCK2, hits give low values 0.997 | S. cerevisiae deletion strains, locus YFR010W, strain ubp6, hits give low values 1.01 | S. cerevisiae deletion strains, locus YGL078C, strain dbp3, hits give low values 1.01 | S. cerevisiae deletion strains, locus YGL086W, strain mad1, hits give low values 1.01 | S. cerevisiae deletion strains, locus YGL167C, strain pmr1, hits give low values 1 | S. cerevisiae deletion strains, locus YGL173C, strain kem1, hits give low values 1.02 | S. cerevisiae deletion strains, locus YGL227W, strain vid30, hits give low values 1 | S. cerevisiae deletion strains, locus YGL240W, strain doc1, hits give low values 1.01 | S. cerevisiae deletion strains, locus YGL248W, strain PDE1, hits give low values 0.996 | S. cerevisiae deletion strains, locus YGL253W, strain hxk2, hits give low values 1 | S. cerevisiae deletion strains, locus YGR078C, strain PAC10, hits give low values 1.01 | S. cerevisiae deletion strains, locus YGR135W, strain pre9, hits give low values 1.01 | S. cerevisiae deletion strains, locus YGR252W, strain gcn5, hits give low values 1.01 | S. cerevisiae deletion strains, locus YHR013C, strain ard1, hits give low values 0.989 | S. cerevisiae deletion strains, locus YHR027C, strain rpn1, hits give low values 1.02 | S. cerevisiae deletion strains, locus YHR030C, strain SLT2, hits give low values 1.02 | S. cerevisiae deletion strains, locus YHR079C, strain IRE1 (second series), hits give low values 1 | S. cerevisiae deletion strains, locus YHR094C, strain hxt1, hits give low values 0.993 | S. cerevisiae deletion strains, locus YHR129C, strain ARP1, hits give low values 1 | S. cerevisiae deletion strains, locus YHR142W, strain chs7, hits give low values 0.997 | S. cerevisiae deletion strains, locus YHR200W, strain rpn10, hits give low values 0.983 | S. cerevisiae deletion strains, locus YIL066C, strain RNR3, hits give low values 1.01 | S. cerevisiae deletion strains, locus YIL073C, strain SPO22, hits give low values 1.03 | S. cerevisiae deletion strains, locus YIL125W, strain kgd1, hits give low values 1 | S. cerevisiae deletion strains, locus YIR030C, strain dcg1, hits give low values 0.995 | S. cerevisiae deletion strains, locus YJL092W, strain hpr5, hits give low values 1 | S. cerevisiae deletion strains, locus YJL095W, strain BCK1 (second series), hits give low values 0.997 | S. cerevisiae deletion strains, locus YJL095W, strain BCK1, hits give low values 1.03 | S. cerevisiae deletion strains, locus YJL115W, strain asf1, hits give low values 1.01 | S. cerevisiae deletion strains, locus YJL129C, strain trk1, hits give low values 1.01 | S. cerevisiae deletion strains, locus YJL134W, strain LCB3, hits give low values 1.01 | S. cerevisiae deletion strains, locus YJL154C, strain vps35, hits give low values 0.997 | S. cerevisiae deletion strains, locus YJL164C, strain tpk1, hits give low values 0.981 | S. cerevisiae deletion strains, locus YJL166W, strain qcr8, hits give low values 0.995 | S. cerevisiae deletion strains, locus YJL168C, strain set2, hits give low values 0.994 | S. cerevisiae deletion strains, locus YJL187C, strain SWE1 (second series), hits give low values 1.01 | S. cerevisiae deletion strains, locus YJL187C, strain SWE1, hits give low values 1 | S. cerevisiae deletion strains, locus YJR043C, strain POL32, hits give low values 1.03 | S. cerevisiae deletion strains, locus YJR075W, strain HOC1, hits give low values 1.01 | S. cerevisiae deletion strains, locus YKL068W, hits give low values 1 | S. cerevisiae deletion strains, locus YKL085W, strain MDH1 (second series), hits give low values 1.02 | S. cerevisiae deletion strains, locus YKL085W, strain MDH1, hits give low values 1.02 | S. cerevisiae deletion strains, locus YKL160W, strain elf1, hits give low values 0.978 | S. cerevisiae deletion strains, locus YKL190W, strain CNB1, hits give low values 1.02 | S. cerevisiae deletion strains, locus YKR001C, strain vps1, hits give low values 1.01 | S. cerevisiae deletion strains, locus YKR026C, strain gcn3, hits give low values 0.999 | S. cerevisiae deletion strains, locus YKR091W, strain srl3, hits give low values 0.997 | S. cerevisiae deletion strains, locus YLL001W, strain dnm1, hits give low values 0.977 | S. cerevisiae deletion strains, locus YLL026W, hits give low values 1 | S. cerevisiae deletion strains, locus YLL041C, strain sdh2, hits give low values 0.999 | S. cerevisiae deletion strains, locus YLR027C, strain aat2, hits give low values 0.991 | S. cerevisiae deletion strains, locus YLR039C, strain RIC1, hits give low values 1.03 | S. cerevisiae deletion strains, locus YLR058C, strain SHM2, hits give low values 1.01 | S. cerevisiae deletion strains, locus YLR102C, strain apc9, hits give low values 1.01 | S. cerevisiae deletion strains, locus YLR221C, strain rsa3, hits give low values 1.01 | S. cerevisiae deletion strains, locus YLR258W, strain gsy2, hits give low values 1.01 | S. cerevisiae deletion strains, locus YLR262C, strain YPT6 (second series), hits give low values 0.979 | S. cerevisiae deletion strains, locus YLR262C, strain YPT6, hits give low values 1.04 | S. cerevisiae deletion strains, locus YLR268W, strain sec22, hits give low values 1.01 | S. cerevisiae deletion strains, locus YLR320W, strain mms22, hits give low values 1 | S. cerevisiae deletion strains, locus YLR330W, strain CHS5, hits give low values 1 | S. cerevisiae deletion strains, locus YLR342W, strain FKS1 (second series), hits give low values 1.01 | S. cerevisiae deletion strains, locus YLR342W, strain FKS1, hits give low values 1 | S. cerevisiae deletion strains, locus YLR357W, strain rsc2, hits give low values 0.977 | S. cerevisiae deletion strains, locus YLR370C, strain arc18, hits give low values 0.999 | S. cerevisiae deletion strains, locus YLR371W, strain rom2, hits give low values 1 | S. cerevisiae deletion strains, locus YLR384C, strain iki3, hits give low values 1 | S. cerevisiae deletion strains, locus YLR418C, strain cdc73, hits give low values 1.01 | S. cerevisiae deletion strains, locus YML016C, strain PPZ1, hits give low values 1 | S. cerevisiae deletion strains, locus YML032C, strain rad52, hits give low values 0.991 | S. cerevisiae deletion strains, locus YML120C, strain ndi1, hits give low values 1 | S. cerevisiae deletion strains, locus YML124C, strain tub3, hits give low values 0.996 | S. cerevisiae deletion strains, locus YMR058W, strain fet3, hits give low values 1.01 | S. cerevisiae deletion strains, locus YMR078C, strain ctf18, hits give low values 0.996 | S. cerevisiae deletion strains, locus YMR125W, strain sto1, hits give low values 0.998 | S. cerevisiae deletion strains, locus YMR129W, hits give low values 1 | S. cerevisiae deletion strains, locus YMR205C, strain PFK2, hits give low values 0.998 | S. cerevisiae deletion strains, locus YMR223W, strain ubp8, hits give low values 0.991 | S. cerevisiae deletion strains, locus YMR231W, strain pep5, hits give low values 0.967 | S. cerevisiae deletion strains, locus YMR307W, strain GAS1, hits give low values 1.05 | S. cerevisiae deletion strains, locus YNL067W, strain RPL9B, hits give low values 1.02 | S. cerevisiae deletion strains, locus YNL071W, strain lat1, hits give low values 1 | S. cerevisiae deletion strains, locus YNL153C, strain GIM3, hits give low values 0.998 | S. cerevisiae deletion strains, locus YNL209W, strain ssb2, hits give low values 0.998 | S. cerevisiae deletion strains, locus YNL233W, strain BNI4, hits give low values 1.01 | S. cerevisiae deletion strains, locus YNL248C, strain rpa49, hits give low values 1.01 | S. cerevisiae deletion strains, locus YNL250W, strain rad50, hits give low values 0.994 | S. cerevisiae deletion strains, locus YNL271C, strain bni1, hits give low values 1 | S. cerevisiae deletion strains, locus YNL298W, strain CLA4, hits give low values 0.999 | S. cerevisiae deletion strains, locus YNL307C, strain MCK1, hits give low values 1 | S. cerevisiae deletion strains, locus YNL322C, strain KRE1 (second series), hits give low values 1.01 | S. cerevisiae deletion strains, locus YNL322C, strain KRE1, hits give low values 1.01 | S. cerevisiae deletion strains, locus YNR049C, strain mso1, hits give low values 1.02 | S. cerevisiae deletion strains, locus YNR052C, strain pop2, hits give low values 0.996 | S. cerevisiae deletion strains, locus YOL012C, strain htz1 0.704 | S. cerevisiae deletion strains, locus YOL147C, strain pex11, hits give low values 1.01 | S. cerevisiae deletion strains, locus YOR001W, strain rrp6, hits give low values 1.02 | S. cerevisiae deletion strains, locus YOR061W, strain CKA2, hits give low values 1.01 | S. cerevisiae deletion strains, locus YOR069W, strain VPS5, hits give low values 1.01 | S. cerevisiae deletion strains, locus YOR070C, strain gyp1, hits give low values 1 | S. cerevisiae deletion strains, locus YOR080W, strain dia2, hits give low values 1.01 | S. cerevisiae deletion strains, locus YOR083W, strain WHI5, hits give low values 0.975 | S. cerevisiae deletion strains, locus YOR106W, strain vam3, hits give low values 1 | S. cerevisiae deletion strains, locus YOR136W, strain idh2, hits give low values 0.998 | S. cerevisiae deletion strains, locus YOR144C, strain elg1, hits give low values 0.996 | S. cerevisiae deletion strains, locus YOR184W, strain ser1, hits give low values 1.02 | S. cerevisiae deletion strains, locus YOR265W, strain rbl2, hits give low values 0.994 | S. cerevisiae deletion strains, locus YOR270C, strain vph1, hits give low values 1 | S. cerevisiae deletion strains, locus YOR290C, strain snf2, hits give low values 0.961 | S. cerevisiae deletion strains, locus YOR316C, strain cot1, hits give low values 0.992 | S. cerevisiae deletion strains, locus YPL051W, strain arl3, hits give low values 0.97 | S. cerevisiae deletion strains, locus YPL078C, strain atp4, hits give low values 0.97 | S. cerevisiae deletion strains, locus YPL106C, strain sse1, hits give low values 0.994 | S. cerevisiae deletion strains, locus YPL240C, strain hsp82, hits give low values 0.999 | S. cerevisiae deletion strains, locus YPL241C, strain CIN2, hits give low values 1.01 | S. cerevisiae deletion strains, locus YPR119W, strain clb2, hits give low values 0.995 | S. cerevisiae deletion strains, locus YPR141C, strain kar3, hits give low values 0.997 | S. cerevisiae deletion strains, locus YPR163C, strain tif3, hits give low values 0.988 | S. cerevisiae deletion strains, locus YPR167C, strain met16, hits give low values 0.997 | S. cerevisiae deletion strains, strain wtn01, hits give low values 1.02 | S. cerevisiae strains, strain wild type, hits give low values 1.01
